Compounds with a hit are over-represented: about 10% of the library has one in this group of screens.
G9a block: G9a (human) methyltransferase inhibition; G9a H3K9 monomethylation, AlphaScreen, 2 h; actives 8.8% (n = 350,000); Potency, µM (doses to about 102 µM), for inactives: at the highest dose activity, negative = inhibition, hits mostly inhibitors; Q96KQ7; note: potency is the fitted concentration of half-maximal effect; % is set by controls: 0 for no effect and ±100 for the full control effect; nearly all actives have a fitted effect of over 75% in size
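Compounds were preincubated with 20 nM G9a for 15 min, after which biotinylated H3K9 peptide (500 nM) and SAM (20 uM) started a 2 h room-temperature reaction. Monomethylated product was quantified by antibody-based AlphaScreen chemiluminescence.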
BAZ2B inh: BAZ2B (human) inhibition. Q9UIF8. Potency, µM (series often up to 114 µM), inactives show top-dose activity change, negative = inhibition, usual class: inhibitors. AID 504333. AlphaScreen BAZ2B-H3K14Ac peptide displacement. actives 4.4% (n = 360,000); note: potency is the fitted concentration of half-maximal effect; % is set by controls: 0 for no effect and ±100 for the full control effect; nearly all actives have a fitted effect of over 60% in size
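AlphaScreen displacement: compounds (up to 110uM) incubated 30 min at room temperature with a preformed 50 nM BAZ2B/50 nM biotinylated H3K14Ac peptide complex in PBS pH 7.4 with Tween-20. Donor and acceptor beads at 10 ug/mL final added, 20 min light-protected before reading.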
CtBP-E1A inh: inhibitors of CtBP/E1A interaction. AlphaScreen GST-E1A/His-CtBP binding, 1536-well; active compounds read low. activity change, % (concentration not given with the values). actives 0.49% (n = 340,000). AID 651724; in the data active = activity change below about -65%; inconclusive = mostly about -30% to -63%; note: % is set by controls: 0 for no effect and ±100 for the full control effect
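AlphaScreen with 125 nM GST-E1A and 125 nM His-CtBP (5X stocks) in Tris pH 8.0, 300 mM NaCl, BSA, Tween 20, TCEP. Compounds preincubated 2 h at 37 deg C, then glutathione donor/nickel acceptor beads added for 1 h at 37 deg C in dark.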
Six1-Eya2 blk: blocks human Six1 binding to Eya2. actives 0.56% (n = 360,000). activity change, % (test concentration not listed). AlphaScreen GST-Six1/His-Eya2 binding, biochemical; active compounds read low; in the data active = activity change below about -65%; inconclusive = mostly about -30% to -63%; note: % is set by controls: 0 for no effect and ±100 for the full control effect
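AlphaScreen with GST-Six1 and His-Eya2 (5X mix: 250 nM and 500 nM), glutathione donor and nickel acceptor beads; buffer 50 mM Tris pH 8.0, 300 mM NaCl, 1 mM TCEP; 1 h at 37 C in the dark.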
JMJD2A Tudor: blocks the human JMJD2A Tudor domain | O75164 | Potency, µM (doses to about 114 µM), inactives show at the top dose activity change, negative = inhibition, usual class: inhibitors | AlphaScreen JMJD2A-Tudor / H3K4me3 peptide binding | AID 504339 | actives 4.4% (n = 390,000); note: potency is the fitted concentration of half-maximal effect; % is set by controls: 0 for no effect and ±100 for the full control effect; nearly all actives have a fitted effect of over 50% in size
Target sequence (O75164 whole entry, looked up, the tested form may be a part): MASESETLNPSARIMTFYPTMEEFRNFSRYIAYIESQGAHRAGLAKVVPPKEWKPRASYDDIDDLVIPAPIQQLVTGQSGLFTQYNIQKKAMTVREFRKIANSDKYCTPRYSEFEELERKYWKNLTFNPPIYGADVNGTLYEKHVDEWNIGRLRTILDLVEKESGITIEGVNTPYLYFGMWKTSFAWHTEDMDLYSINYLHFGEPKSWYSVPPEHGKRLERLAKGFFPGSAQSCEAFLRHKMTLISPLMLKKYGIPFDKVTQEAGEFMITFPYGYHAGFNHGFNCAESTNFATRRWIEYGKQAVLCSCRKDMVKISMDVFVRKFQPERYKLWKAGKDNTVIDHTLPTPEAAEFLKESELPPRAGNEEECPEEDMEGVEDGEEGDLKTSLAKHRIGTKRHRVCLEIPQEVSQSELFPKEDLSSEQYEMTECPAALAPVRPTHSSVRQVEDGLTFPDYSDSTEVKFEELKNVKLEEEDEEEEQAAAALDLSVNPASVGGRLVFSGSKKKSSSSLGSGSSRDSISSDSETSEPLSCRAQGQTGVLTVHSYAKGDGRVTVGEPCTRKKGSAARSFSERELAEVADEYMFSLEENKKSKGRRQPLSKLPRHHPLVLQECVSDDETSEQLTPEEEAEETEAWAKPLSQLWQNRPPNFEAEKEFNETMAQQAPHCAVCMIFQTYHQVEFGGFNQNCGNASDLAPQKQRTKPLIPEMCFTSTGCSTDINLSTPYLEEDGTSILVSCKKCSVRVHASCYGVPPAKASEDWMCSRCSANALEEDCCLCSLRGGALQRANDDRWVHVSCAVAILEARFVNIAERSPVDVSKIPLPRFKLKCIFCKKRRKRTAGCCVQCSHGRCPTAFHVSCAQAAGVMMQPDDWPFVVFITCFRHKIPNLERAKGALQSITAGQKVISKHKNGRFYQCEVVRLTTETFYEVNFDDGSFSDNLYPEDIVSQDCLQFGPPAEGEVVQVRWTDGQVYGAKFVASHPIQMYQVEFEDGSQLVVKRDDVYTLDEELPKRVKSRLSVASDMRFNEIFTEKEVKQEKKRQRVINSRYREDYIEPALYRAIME
HP1b binding inh: blocks HP1-beta chromodomain binding to methylated histone tails | Potency, µM (titrated, usually from 114 µM), inactives show top-dose activity change, negative = inhibition, most hits filed as inhibitors | actives 0.56% (n = 390,000) | P83916 | AlphaScreen HP1-beta / biotin-H3K9me3 peptide binding; note: potency is the fitted concentration of half-maximal effect; nearly all actives have a fitted effect of over 70% in size
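HP1-beta protein (50 nM final) preincubated 30 min at room temperature with biotinylated H3(1-18)K9me3 peptide (50 nM) in PBS pH 7.4, 0.01% Tween-20, then compound added for 30 min. AlphaScreen streptavidin donor/nickel chelate acceptor beads (10 ug/mL final), 30 min dark, luminescence read.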
Numbers without * were called inactive; ? = inconclusive; nt = no result shown; [ ] = dose if it differs, or a comment. Unless noted, calls come from the whole dose curve; as a rule, active = well fitted inhibition curve with a large enough effect; inconclusive = small, poorly fitted or top-dose-only effect; inactive = no such curve, though single readings can be large or run the other way.

SMILES	G9a block	BAZ2B inh	CtBP-E1A inh	Six1-Eya2 blk	JMJD2A Tudor	HP1b binding inh
COCCNC(=O)C(c1ccc(Cl)cc1)N(CCOC)C(=O)CCC(=O)Nc1ccccn1 (stereo not drawn)	-10%	-14%	5	-1	-15%	23%
C=CCNc1nnc(-c2cccc3ccccc23)o1	nt	nt	nt	nt	11µM*	nt
CCOC(=O)C1=C(C)NC(=O)NC1c1ccco1 (stereo not drawn)	-13%[12.7 µM]	79µM*	2	-1	?	-6%
O=S(=O)(Nc1c(Br)cc(Br)c2cccnc12)C1CC1	nt	nt	nt	nt	25µM*	20%
COc1ccc(S(=O)(=O)NCCN2CCOCC2)c2ccccc12	28µM*	-28%	7	-1	-24%	14%
COCCn1nnnc1C(c1ccc2ncccc2c1)N1CCc2ccccc21 (stereo not drawn)	50µM*	-36%	3	-9	-23%	11%
CC1COCC(C)N1C(=O)c1cccnc1 (stereo not drawn)	nt	nt	-2	8	nt	nt
c1ccc(Sc2cccc3ccccc23)c(CNC2=NCCN2)c1	16µM*	?	-15	7	32µM*	-21%
Cc1c(C(=O)OCC(C)C)[nH]c2c1C(=O)CC(c1ccco1)C2 (stereo not drawn)	40µM*	50µM*	-4	-15	?	18%
Cc1cccnc1NC(=O)Nc1cccc2ccccc12	7.1µM*	-2%	0	1	-15%	10%
Cc1cccnc1C1=NOC(Cc2ccccc2)C(=O)N1Cc1ccc2c(c1)OCO2 (stereo not drawn)	nt	nt	4	0	nt	nt
Nc1c(Cl)ncnc1N/N=C/c1cccc(O)c1	31%[12.7 µM]	-24%	nt	-15	-21%	21%
O=[N+]([O-])c1ccc(CN2CC(N3CCN(CC4CC4)CC3)CS2(=O)=O)cc1 (stereo not drawn)	nt	nt	7	0	nt	nt
Cc1[nH]c2ccccc2c1/C=N/NC(=O)CCC(=O)NCc1ccccc1	-6%	-21%	-9	-4	11µM*	-24%
O=C(O)CSc1sc(=S)sc1SCC(=O)O	45µM*	-29%	14	0	?	0%
O=C(O)CCCCCNC(=O)C(=O)C1C(=O)Nc2ccccc21 (stereo not drawn)	25µM*	?	9	4	-4%[11.4 µM]	61%
Cc1ccc(-n2c(Cn3c(C)nc4ccccc43)n[nH]c2=S)cc1	10µM*	2%	nt	4	8.9µM*	34%
Clc1ccccc1-c1ccc2ncnc(NCCN3CCOCC3)c2c1	-1%[0.501 µM]	nt	nt	nt	nt	nt
C[N+](C)(C)CCCNC(=O)c1ccc(/C=N/O)nc1	?	20µM*	?	-69*	4µM*	4%
CC(=O)c1ccc(NC(=O)/C=C/c2ccc(C)o2)cc1	11µM*	?	nt	nt	50µM*	?
Cc1ccc(NCc2cccnc2)c(Br)c1	14µM*	79µM*	-5	5	3.2µM*	?
c1ccc(-c2ccc(SCc3cccnc3)nn2)nc1	11%	3.2µM*	-89*	-91*	?	13%
CC(C)Cc1nn2c(=O)cc(COC(=O)c3cccc(NS(C)(=O)=O)c3)nc2s1	5%[59 µM]	-2%	nt	nt	-19%	19%
Cc1cc(SCC(=O)OCC(=O)N(C)C2CCS(=O)(=O)C2)c(C)cc1Br (stereo not drawn)	?	17%	0	-1	-9%	27%
O=C(CCCl)Nc1nc2c(s1)CCc1ccccc1-2	50µM*	-29%	-2	-4	-32%	-14%
SMILES	G9a block	BAZ2B inh	CtBP-E1A inh	Six1-Eya2 blk	JMJD2A Tudor	HP1b binding inh
O=C(/C(=C/O)N=Nc1ccccc1)c1ccncc1	-2%[59 µM]	?	-6	-13	?	-15%
COc1ccc(C(=O)NC(=S)N2CCOCC2)cc1OC	50µM*	-30%	nt	10	-16%	9%
CC(=O)Nc1nc(C)c(S(N)(=O)=O)s1	2%	-1%	17	2	-7%	42%
CCc1cccc(NC(=O)c2sc3nc4n(c(=O)c3c2C)CCC4)c1	21%	-18%	?	-14	-1%	20%
c1ccc(-c2nnc(CN3CCN(c4ccccn4)CC3)o2)cc1	6%[59 µM]	-3%	nt	nt	-19%	19%
Clc1cccc(Cl)c1C1Nc2cccc3cccc(c23)N1	16µM*	25µM*	-7	-20	45µM*	?
COCCn1c(=O)c(CCc2ccccc2)nc2cnc(OC)nc21	-7%[12.7 µM]	nt	nt	nt	nt	nt
CCOC(=O)C1(CCOC)CCN(Cc2cnc(-c3cccc(C)c3)nc2)CC1	45µM*	-1%	6	-5	-27%	29%
COc1ccc(N2Cc3ccccc3C2=NC(=O)c2ccc(C)cc2)cc1OC	45µM*	-38%	-2	-5	?	12%
CC(C)c1nc2cc(C(=O)NC(c3cccnc3)C(F)(F)F)ccc2o1 (stereo not drawn)	9%	-2%	1	1	-13%	-1%
Cc1ccc(N2CC(C(=O)OCC(=O)Nc3cc(C)on3)CC2=O)c(C)c1 (stereo not drawn)	17%	-16%	3	9	-4%	26%
COc1cccc(-c2csc(NC(=O)Oc3ccccc3)n2)c1	-2%	?	-8	-11	89µM*	?
CCCCN(C(=O)c1cc(S(=O)(=O)N2CCCCC2)ccc1Cl)c1c(N)n(CC(C)C)c(=O)[nH]c1=O	nt	nt	-4	7	-11%	14%
CCOc1ccc(C2/C(=C(\O)c3ccc4c(c3)OCCO4)C(=O)C(=O)N2Cc2cccnc2)cc1OCC (stereo not drawn)	nt	50µM*	6	3	-24%	-8%
O=C(COC(=O)c1cc(Br)ccc1O)NNC(=O)c1ccc([N+](=O)[O-])cc1	45µM*	0%	2	-9	-5%	42%
CC1=NOC(=O)/C1=C\c1ccc(-c2ccc(Cl)cc2Cl)o1	8.9µM*	?	8	-17	?	-17%
COc1cc(OC)cc(-n2nnc(-c3nc(-c4ccccc4Cl)no3)c2N)c1	-9%[59 µM]	-14%	nt	nt	1%	30%
CC(=O)N1N=C(c2ccc(Cl)cc2)CC1c1ccc([N+](=O)[O-])cc1 (stereo not drawn)	nt	-7%	-14	0	-26%	6%
COc1cc(F)c(S(=O)(=O)N2CCN(S(=O)(=O)c3ccc(N)cc3)CC2)c(F)c1	nt	nt	nt	nt	-6%	nt
